Here are results for ten compounds from ChEMBL document CHEMBL3988442, “University of Dundee, Small-Polar-MMV Screening Library” (2021).

For some assays here: Results with a measured potency or affinity are listed apart.

Common to all, as to design: scale not given: direction of the effect not stated beside the values
Assay [1] deals with Protein translocase subunit SecA (Escherichia coli (strain K12)) (UniProt P10408). The experiment in a line: Assay to Identify E. coli SecA ATPase Inhibitors. The assay is classed as functional. To be noted: 30 µM.
Protein translocase subunit SecA (Escherichia coli (strain K12)), sequence (P10408 whole entry): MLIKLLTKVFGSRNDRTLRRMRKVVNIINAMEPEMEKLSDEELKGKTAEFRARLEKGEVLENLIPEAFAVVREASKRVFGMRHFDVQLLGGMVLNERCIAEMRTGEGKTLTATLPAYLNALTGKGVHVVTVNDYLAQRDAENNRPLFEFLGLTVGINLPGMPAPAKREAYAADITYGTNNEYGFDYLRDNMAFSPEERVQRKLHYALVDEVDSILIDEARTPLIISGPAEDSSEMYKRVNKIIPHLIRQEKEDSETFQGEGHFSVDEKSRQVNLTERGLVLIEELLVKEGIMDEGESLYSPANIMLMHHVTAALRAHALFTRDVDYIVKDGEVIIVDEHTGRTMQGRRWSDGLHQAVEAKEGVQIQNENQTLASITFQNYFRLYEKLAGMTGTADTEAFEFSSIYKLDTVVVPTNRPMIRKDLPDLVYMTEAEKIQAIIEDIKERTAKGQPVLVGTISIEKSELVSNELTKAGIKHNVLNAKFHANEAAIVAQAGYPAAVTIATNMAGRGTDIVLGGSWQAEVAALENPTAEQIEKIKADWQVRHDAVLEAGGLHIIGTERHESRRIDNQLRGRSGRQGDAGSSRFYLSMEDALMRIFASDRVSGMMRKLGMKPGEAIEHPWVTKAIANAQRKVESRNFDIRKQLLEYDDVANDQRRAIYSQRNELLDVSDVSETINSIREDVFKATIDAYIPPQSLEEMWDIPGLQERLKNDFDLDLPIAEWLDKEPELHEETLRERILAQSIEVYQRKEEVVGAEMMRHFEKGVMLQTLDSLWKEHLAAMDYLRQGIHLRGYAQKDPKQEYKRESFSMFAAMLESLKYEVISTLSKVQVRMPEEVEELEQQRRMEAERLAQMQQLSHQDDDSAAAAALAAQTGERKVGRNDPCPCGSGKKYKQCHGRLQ
For assay [2], the target named is T1, Ubiquitin-activating enzyme e1, putative (Leishmania donovani (strain BPK282A1)) (UniProt E9BSI1).
T1 sequence (whole entry): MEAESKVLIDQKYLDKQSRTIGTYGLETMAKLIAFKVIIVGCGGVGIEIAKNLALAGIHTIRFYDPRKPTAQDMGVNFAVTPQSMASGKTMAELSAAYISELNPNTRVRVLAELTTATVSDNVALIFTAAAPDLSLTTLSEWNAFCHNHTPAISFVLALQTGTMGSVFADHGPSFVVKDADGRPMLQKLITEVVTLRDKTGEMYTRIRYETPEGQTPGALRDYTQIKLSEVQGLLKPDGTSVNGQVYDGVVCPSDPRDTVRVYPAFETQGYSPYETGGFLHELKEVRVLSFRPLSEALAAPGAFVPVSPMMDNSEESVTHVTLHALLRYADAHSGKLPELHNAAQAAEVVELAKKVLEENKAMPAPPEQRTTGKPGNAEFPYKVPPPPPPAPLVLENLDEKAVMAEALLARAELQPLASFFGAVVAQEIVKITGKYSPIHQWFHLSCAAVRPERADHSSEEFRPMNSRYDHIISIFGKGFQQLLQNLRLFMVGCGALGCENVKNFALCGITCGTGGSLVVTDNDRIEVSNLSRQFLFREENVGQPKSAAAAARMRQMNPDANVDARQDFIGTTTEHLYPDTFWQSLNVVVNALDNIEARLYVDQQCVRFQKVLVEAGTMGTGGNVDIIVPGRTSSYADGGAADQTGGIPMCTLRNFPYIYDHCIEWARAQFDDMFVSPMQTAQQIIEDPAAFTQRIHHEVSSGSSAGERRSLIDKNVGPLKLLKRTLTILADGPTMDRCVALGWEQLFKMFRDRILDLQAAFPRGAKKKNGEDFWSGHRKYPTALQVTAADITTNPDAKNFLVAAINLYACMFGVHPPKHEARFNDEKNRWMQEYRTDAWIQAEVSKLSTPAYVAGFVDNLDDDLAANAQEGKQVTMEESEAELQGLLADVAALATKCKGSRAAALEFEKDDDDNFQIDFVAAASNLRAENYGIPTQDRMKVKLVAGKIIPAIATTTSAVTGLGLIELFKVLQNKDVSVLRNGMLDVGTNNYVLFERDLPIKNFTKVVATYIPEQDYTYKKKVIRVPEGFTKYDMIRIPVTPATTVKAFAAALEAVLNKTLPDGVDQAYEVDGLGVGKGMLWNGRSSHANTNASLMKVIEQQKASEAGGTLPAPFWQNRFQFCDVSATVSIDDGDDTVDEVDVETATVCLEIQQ
The experiment in a line: Leishmania donovani Ubiquitin Activating Enzyme (LdE1). Format: functional. To be noted: 30 µM.

The target in assay [3] is AMP-activated protein kinase, AMPK (Homo sapiens) (UniProt P54646+O43741+P54619+Q9UGJ0+Q9Y478+Q13131+Q9UGI9). The experiment in a line: AMP-dependent Kinase enzyme assay. An in vitro enzyme assay that detects ADP turnover that is directly proportional to AMPK activity. This uses naive AMPK that is activated during the assay with MK-8722. Format: functional. As to conditions: 30 µM.

In assay [4] the target is Sialic acid-binding Ig-like lectin 9 (Homo sapiens) (UniProt Q9Y336). Nature of the assay: Hs-Siglec9 ALPHAscreen SOP 20170721. To be noted: 10 µM.
Sialic acid-binding Ig-like lectin 9 (Homo sapiens), sequence (Q9Y336 whole entry): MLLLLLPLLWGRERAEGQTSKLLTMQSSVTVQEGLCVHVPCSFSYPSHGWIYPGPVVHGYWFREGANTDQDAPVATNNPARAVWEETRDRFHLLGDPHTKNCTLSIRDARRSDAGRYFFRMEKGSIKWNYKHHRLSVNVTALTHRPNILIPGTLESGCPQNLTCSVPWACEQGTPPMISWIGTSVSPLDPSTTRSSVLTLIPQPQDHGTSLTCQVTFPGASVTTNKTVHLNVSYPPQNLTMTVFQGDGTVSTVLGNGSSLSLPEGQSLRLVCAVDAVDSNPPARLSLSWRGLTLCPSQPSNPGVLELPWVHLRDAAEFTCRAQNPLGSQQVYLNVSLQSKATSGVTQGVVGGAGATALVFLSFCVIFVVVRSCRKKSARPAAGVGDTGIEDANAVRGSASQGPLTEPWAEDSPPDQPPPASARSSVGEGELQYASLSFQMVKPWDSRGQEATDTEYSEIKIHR
Another assay relates to Trypanosoma cruzi. The experiment in a line: Trypanosoma cruzi phosphomannomutase and mannose-1-phosphate guanylyltransferase assay. The assay is classed as functional. To be noted: 10 µM.
Assay [5] concerns the target T2, Arginase-2, mitochondrial (Homo sapiens) (UniProt P78540).
T2 sequence (whole entry): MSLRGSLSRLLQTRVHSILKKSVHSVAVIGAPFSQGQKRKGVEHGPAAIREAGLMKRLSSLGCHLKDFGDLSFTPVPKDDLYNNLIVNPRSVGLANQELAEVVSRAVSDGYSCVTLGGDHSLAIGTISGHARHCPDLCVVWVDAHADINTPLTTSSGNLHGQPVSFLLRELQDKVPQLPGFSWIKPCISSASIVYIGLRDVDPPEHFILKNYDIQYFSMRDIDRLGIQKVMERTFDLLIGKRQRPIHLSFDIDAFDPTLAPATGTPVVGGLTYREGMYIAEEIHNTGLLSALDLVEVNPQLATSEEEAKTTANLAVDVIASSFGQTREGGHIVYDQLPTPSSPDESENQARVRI
The experiment in a line: in vitro enzyme assay to detect the production of urea directly proportional to the activity of Arginase II. Further: in the data most compounds retested in dose-response had high values. Format: functional. As to conditions: 33.3 µM.

Assay [6] has as its target T3, Proteasome subunit beta (Trypanosoma cruzi) (UniProt O96673).
T3 sequence (whole entry): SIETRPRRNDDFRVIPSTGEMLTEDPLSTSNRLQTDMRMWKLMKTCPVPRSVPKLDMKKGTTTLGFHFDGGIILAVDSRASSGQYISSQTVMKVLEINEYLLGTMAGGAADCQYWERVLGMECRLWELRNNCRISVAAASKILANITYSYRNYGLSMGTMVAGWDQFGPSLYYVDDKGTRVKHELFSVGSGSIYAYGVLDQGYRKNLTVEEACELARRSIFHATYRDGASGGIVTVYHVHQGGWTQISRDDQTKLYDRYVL
The experiment in a line: Trypanosoma cruzi proteasome chymotrypsin-like activity (TcProtChymo) assay. Further: in the data most compounds retested in dose-response had high values. Format: functional. As to conditions: 9.37 µM.

The species entered for the next assay is Homo sapiens. The experiment in a line: To identify inhibition of the IFN signalling (Jak-Stat) pathway via expression of an eGFP reporter gene under the control of an IFN-stimulated response element (ISRE) containing MxA promoter. Format: functional. As to conditions: 30 µM.
Assay [7] deals with T4, Tyrosyl-tRNA synthetase, putative (Trypanosoma cruzi (strain CL Brener)) (UniProt Q4DSP6).
T4 sequence (whole entry): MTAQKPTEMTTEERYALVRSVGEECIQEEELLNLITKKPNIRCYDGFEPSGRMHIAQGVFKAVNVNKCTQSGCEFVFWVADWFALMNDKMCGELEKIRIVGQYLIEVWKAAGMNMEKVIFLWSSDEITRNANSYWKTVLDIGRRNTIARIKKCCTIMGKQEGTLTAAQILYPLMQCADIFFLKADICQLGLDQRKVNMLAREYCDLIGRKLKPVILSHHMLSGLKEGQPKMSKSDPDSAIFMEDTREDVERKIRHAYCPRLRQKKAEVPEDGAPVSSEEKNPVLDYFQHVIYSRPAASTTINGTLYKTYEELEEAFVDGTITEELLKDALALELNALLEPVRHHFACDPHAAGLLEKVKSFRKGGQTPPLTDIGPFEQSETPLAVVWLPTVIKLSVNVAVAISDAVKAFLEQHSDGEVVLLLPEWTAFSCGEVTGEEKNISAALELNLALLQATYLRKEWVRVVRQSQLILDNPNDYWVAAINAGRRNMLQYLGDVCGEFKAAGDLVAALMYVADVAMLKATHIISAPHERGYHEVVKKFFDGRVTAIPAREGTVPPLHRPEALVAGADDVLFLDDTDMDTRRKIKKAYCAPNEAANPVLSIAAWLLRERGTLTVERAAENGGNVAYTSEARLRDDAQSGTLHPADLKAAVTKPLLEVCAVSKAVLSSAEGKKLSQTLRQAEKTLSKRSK
Nature of the assay: Trypanosoma cruzi tyrosyl tRNA synthetase (TcYRS) _High Tyrosine SOP. Further: in the data most compounds retested in dose-response had high values. Format: functional. As to conditions: 30 µM.

Assay [8] addresses T4, Tyrosyl-tRNA synthetase, putative (Trypanosoma cruzi (strain CL Brener)). The experiment in a line: Trypanosoma cruzi tyrosyl tRNA synthetase (TcYRS) SOP. The assay is classed as functional. To be noted: 30 µM.
In assay [9] the target is Chromo domain-containing protein 1 (Saccharomyces cerevisiae (strain ATCC 204508 / S288c) (Baker's yeast)) (UniProt P32657). Nature of the assay: ScCHD-1 Enzyme Inhibition Assay. Further: in the data most compounds retested in dose-response had high values. As to conditions: 30 µM. Format: functional.
Chromo domain-containing protein 1 (Saccharomyces cerevisiae (strain ATCC 204508 / S288c) (Baker's yeast)), sequence (P32657 whole entry, the tested form may be a part): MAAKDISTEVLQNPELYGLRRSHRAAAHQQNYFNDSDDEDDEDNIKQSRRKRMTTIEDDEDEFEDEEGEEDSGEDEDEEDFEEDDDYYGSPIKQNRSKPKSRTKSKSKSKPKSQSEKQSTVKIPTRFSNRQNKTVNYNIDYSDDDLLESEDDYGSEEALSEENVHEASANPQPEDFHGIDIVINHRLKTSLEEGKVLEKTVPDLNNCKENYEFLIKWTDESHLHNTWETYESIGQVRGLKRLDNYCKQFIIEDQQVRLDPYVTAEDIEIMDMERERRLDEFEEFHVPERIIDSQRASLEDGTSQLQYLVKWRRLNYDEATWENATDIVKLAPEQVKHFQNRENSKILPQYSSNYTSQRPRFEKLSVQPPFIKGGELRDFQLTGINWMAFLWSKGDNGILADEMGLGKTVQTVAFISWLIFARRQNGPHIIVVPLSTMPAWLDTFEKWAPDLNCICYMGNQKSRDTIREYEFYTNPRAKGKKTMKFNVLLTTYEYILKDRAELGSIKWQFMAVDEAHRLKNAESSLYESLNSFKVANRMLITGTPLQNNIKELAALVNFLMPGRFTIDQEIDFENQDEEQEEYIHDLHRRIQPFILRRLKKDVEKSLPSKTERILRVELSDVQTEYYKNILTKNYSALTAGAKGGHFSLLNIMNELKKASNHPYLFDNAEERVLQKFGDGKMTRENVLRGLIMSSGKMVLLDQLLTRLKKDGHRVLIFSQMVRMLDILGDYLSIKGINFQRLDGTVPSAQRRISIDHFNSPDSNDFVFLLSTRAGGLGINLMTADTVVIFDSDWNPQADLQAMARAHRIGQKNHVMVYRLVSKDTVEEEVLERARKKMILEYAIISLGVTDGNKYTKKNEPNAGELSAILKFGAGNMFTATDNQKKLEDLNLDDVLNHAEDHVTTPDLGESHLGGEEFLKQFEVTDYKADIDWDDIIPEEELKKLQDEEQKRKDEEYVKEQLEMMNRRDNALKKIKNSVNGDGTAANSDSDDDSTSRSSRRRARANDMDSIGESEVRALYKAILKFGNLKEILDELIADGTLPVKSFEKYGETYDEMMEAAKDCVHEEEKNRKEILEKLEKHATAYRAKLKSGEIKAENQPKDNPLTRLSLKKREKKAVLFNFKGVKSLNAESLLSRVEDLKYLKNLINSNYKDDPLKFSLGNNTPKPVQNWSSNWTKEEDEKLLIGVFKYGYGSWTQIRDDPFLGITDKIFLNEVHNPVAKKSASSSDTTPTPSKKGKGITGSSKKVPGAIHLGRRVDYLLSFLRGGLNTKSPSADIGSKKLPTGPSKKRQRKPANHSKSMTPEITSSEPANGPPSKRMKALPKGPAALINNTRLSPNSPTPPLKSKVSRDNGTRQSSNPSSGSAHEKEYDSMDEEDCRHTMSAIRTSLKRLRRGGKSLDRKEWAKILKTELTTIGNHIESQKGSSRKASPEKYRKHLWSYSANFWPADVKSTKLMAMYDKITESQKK

On to `Cc1cc(C)c2c(c1)C1(CC(=O)Nc3c1cnn3C(C)C)C(=O)N2` (stereo not given), for which the Percent Effect in assay [1] is 0.0889%; in assay [2], 4%; in [3] it was 4.34%; in assay [4], 1.54%; with Trypanosoma cruzi, 0.982%; in assay [5], -6.16%. Further, the Percent Effect is 8.87% in assay [6]; 21.1% in the assay listed under Homo sapiens; 3.17% in [7]; 2.56% in assay [8]; -5.39% in [9].
As to `CCc1n[nH]c(C2CN(Cc3nnc(C4CC4)n3C)CCO2)n1` (stereo not given), the Percent Effect in [1] is 0.518%; in assay [2], 20.8%; in assay [3] it was -9.24%; in assay [4], -6.88%; in the assay with Trypanosoma cruzi, -1.08%; in assay [5], 3.16%. The Percent Effect in assay [6] was 12.7%; in the assay listed under Homo sapiens, 30.4%; in assay [7] it was 2.86%; in assay [8] it was 9.41%; in [9], -17.9%.
Regarding `COCCN1C[C@@H]2CN(Cc3ccsc3)CCC[C@]2(C(=O)O)C1`, the Percent Effect in assay [1] is 0.995%; in assay [2], 10.4%; in [3], 4.76%; in assay [4], -2.5%; in the assay with Trypanosoma cruzi, -5.23%; in assay [5], 11%. In addition, the Percent Effect was 16.5% in assay [6]; 13.1% in the assay listed under Homo sapiens; 4.23% in assay [7]; 14.1% in [8]; -4.97% in assay [9].
Turning to `CCc1nnc2n1CCN(C(=O)c1cnc3ccccc3n1)C2`, the Percent Effect in assay [1] was -4.63%; in assay [2] it was 4.17%; in [3], -7.62%; in assay [4], 28.2%; in the assay with Trypanosoma cruzi, 3.79%; in assay [5], 17.2%. The Percent Effect was 12.5% in assay [6]; -6.01% in the assay filed under Homo sapiens; 5.26% in assay [7]; 12.8% in assay [8]; -3.35% in assay [9].
For the compound `Cc1ccc(-n2nnc(C(=O)Nc3cc(C)nn3C)c2C2CC2)cc1`, the Percent Effect in [1] is -8.29%; in [2], 5.41%; in assay [3], 1.63%; in [4], -1.73%; in the assay on Trypanosoma cruzi, -3.99%; in assay [5] it was 1.66%. Besides, the Percent Effect in [6] came to 8.98%; in the assay listed under Homo sapiens, 33.1%; in assay [7], 3.96%; in assay [8] it was 1.22%; in assay [9] it was 1%.
Take `Cc1ncsc1C(=O)N(C)Cc1ccncc1`: the Percent Effect in assay [1] is -4.37%; in [2], 10.5%; in [3], 3%; in [4] it was -5.42%; in the assay on Trypanosoma cruzi, -6.58%; in assay [5], -2.68%. The Percent Effect in [6] is 16%; in the assay listed under Homo sapiens it was 23.6%; in assay [7], 1.47%; in [8] it was -7.32%; in assay [9], -6%.
Take `Cc1ccoc1-c1nnc(CNCC2CCCN2c2cccnn2)o1` (stereo not given): the Percent Effect was -6.58% in assay [1]; 0% in assay [2]; -0.825% in assay [3]; 2.96% in [4]; 1.98% in the assay on Trypanosoma cruzi; -0.798% in assay [5]. The Percent Effect was 9.33% in assay [6]; 6.87% in the assay filed under Homo sapiens; 9.38% in assay [7]; 13.6% in assay [8]; 1.55% in assay [9].
On to `COc1cc(C(=O)N(Cc2ccco2)C2CC2)cc2c1OCCO2`, for which the Percent Effect in assay [1] is -0.29%; in assay [2], -2.63%; in [3], 8.94%; in assay [4], 6.17%; with Trypanosoma cruzi, -1.46%; in [5] it was -5.92%. Moreover, the Percent Effect came out at 6.81% in assay [6]; 6.99% in the assay listed under Homo sapiens; 2.13% in assay [7]; 2.6% in assay [8]; 0.909% in assay [9].
For the compound `Cc1ccc(C(=O)N(C)Cc2cc(Br)cs2)c(=O)[nH]1`, the Percent Effect in assay [1] is 1.09%; in assay [2] it was 7.89%; in assay [3], 5.18%; in assay [4] it was -2.8%; in the assay with Trypanosoma cruzi it was -3.8%; in assay [5], -3.55%. Moreover, the Percent Effect was 23.3% in [6]; 0.327% in the assay listed under Homo sapiens; 5.32% in assay [7]; 7.79% in [8]; -3.78% in [9].
Turning to `FC(F)(F)COCCN1CCN(c2ccc3nncn3n2)CC1`, the Percent Effect in assay [1] is -4.65%; in [2], 10.4%; in assay [3], 0.707%; in assay [4], 9.49%; in the assay with Trypanosoma cruzi, 4.87%; in assay [5], -3.92%. Also, the Percent Effect in assay [6] was 2.87%; in the assay listed under Homo sapiens, -15.5%; in assay [7], 5.83%; in assay [8], 14.6%; in [9], -6.46%.
